This is a sample that favours compounds with a hit; in the whole collection about 2.4% have one here.
PP1 counter = counter-screen for PP5 inhibitors: inhibitors of human PP1-alpha; purified PP1alpha, OMFP fluorescence; inhibition, % at 6.7 µM; 320,000 compounds, 0.9% hits; AID 2235;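 active means inhibition above the mean inhibition of all tested compounds plus 3 SD, computed separately for each screening campaign, cut at about 15% in these data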
PP5 primary = blocks human protein phosphatase 5 activity. P53041. purified PP5c, OMFP substrate fluorescence. inhibition, % at 6.7 µM. 320,000 compounds, 0.18% hits;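 active means inhibition above the campaign's mean inhibition across all tested compounds plus 3 SD, cut at about 9.5% in these data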;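 further: 0% = DMSO only and 100% = 100 µM cantharidin control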
Target sequence (P53041 whole entry, looked up): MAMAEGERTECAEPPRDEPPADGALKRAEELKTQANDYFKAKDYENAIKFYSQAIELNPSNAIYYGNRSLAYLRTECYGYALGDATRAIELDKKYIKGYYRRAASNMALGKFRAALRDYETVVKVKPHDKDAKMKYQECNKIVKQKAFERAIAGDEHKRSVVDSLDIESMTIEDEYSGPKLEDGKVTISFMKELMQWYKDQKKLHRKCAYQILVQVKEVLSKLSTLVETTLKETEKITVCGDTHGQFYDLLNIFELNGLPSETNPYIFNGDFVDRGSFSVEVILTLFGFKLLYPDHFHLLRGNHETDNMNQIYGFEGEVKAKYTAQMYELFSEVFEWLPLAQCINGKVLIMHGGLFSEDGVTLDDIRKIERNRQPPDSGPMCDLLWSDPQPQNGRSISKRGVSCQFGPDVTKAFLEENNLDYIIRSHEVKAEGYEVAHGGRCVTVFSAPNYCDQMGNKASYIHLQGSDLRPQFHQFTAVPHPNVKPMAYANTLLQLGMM
Rpn11 block = Rpn11 (human) deubiquitinase inhibition; O00487; human 26S proteasome, Ub4-pepOG fluorescence polarization; 20S core pre-blocked with epoxomicin; inhibition, % at 20 µM; 360,000 compounds, 0.59% hits; AID 588493;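 active means inhibition at 20 µM, scaled to each plate's controls, above about 33%, limit read from the data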
PREPL inhibitor = human PREPL enzyme inhibition; Q4J6C6; recombinant PREPL, fluorescence polarization activity-based probe; 320,000 compounds, 0.68% hits; inhibition, % at 5.96 µM;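 further: 0% = enzyme with DMSO and 100% = wells lacking enzyme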
NadD inh = inhibitors of Staphylococcus aureus NadD; purified NadD enzyme, colorimetric absorbance read-out; inhibition, % at 20 µM; 360,000 compounds, 0.78% hits; in the data active means inhibition above about 26%
PREPL inh cf = confirmation of human PREPL enzyme inhibitors. shares compounds with PREPL inhibitor. recombinant PREPL, fluorescence polarization activity probe. inhibition, % at 5.96 µM. 2,000 compounds, 67% hits. AID 2803;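 further: 0% = protein with DMSO and 100% = wells lacking protein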
* = called active by the depositor; . = no result given; ! = not active in a repeat. Unless noted, no stated cut-off is given here; in the data, active means inhibition above about 43%; inactive means the rest.

SMILES	PP1 counter	PP5 primary	Rpn11 block	PREPL inhibitor	NadD inh	PREPL inh cf
Cc1nc(C)c(-c2csc(NCc3ccco3)n2)s1	-0.8	2.1	4.1	8.3	5.1	.
COc1cccc(N2CCN(c3ncnc4c3[nH]c3ccc(F)cc34)CC2C)c1 (stereo not drawn)	3.4	5.2	0.8	49.2*	0.1	46.5*
O=C(CP(=O)(c1ccccc1)c1ccccc1)Nc1nc2ccccc2s1	-0.3	-0.5	-3.3	50.0*	-6.5	41.2
O=C(O)/C=C\C(=O)Nc1ccc(N2CCN(c3ccc(F)cc3)CC2)cc1	9.6	2.6	6.5	51.1*	9.4	25.4
CCOC(=O)c1c(C)n(CC(O)c2ccccc2)c2ccc(O)cc12 (stereo not drawn)	1.9	1.6	-1.4	171.2*	1.5	6.0
Cc1c(-c2ccccc2)nc(N)c(C#N)c1-c1ccco1	1.0	2.6	.	9.3	-1.4	.
CC(=O)Nc1ccc(S(=O)(=O)Nc2nc3ccccc3nc2Nc2ccc(S(N)(=O)=O)cc2)cc1	1.6	2.9	-11.9	5.7	3.6	.
O=C(NCCOc1ccccc1)c1ccc2c(c1)S(=O)(=O)c1cc(Cl)ccc1C2=O	.	.	0.2	43.5*	-1.5	29.9
CN(C)S(=O)(=O)c1ccc(-c2csc(N/N=C/c3ccco3)n2)cc1	2.3	0.9	3.4	0.9	1.8	.
COc1ccc(N2CCN(c3ccc4nnc(CCC(=O)Nc5ccc(C)cc5)n4n3)CC2)cc1	3.6	-2.1	2.5	58.9*	-1.3	60.4*
O=[N+]([O-])c1cccnc1SCc1ccccc1	-1.6	1.8	0.3	-0.8	-6.8	.
O=C(O)/C=C\C(=O)Nc1ccc(N2CCN(c3ccc(Cl)cc3)CC2)cc1	6.4	0.0	3.8	48.3*	6.4	29.4
c1cncc(N=c2scc(-c3cccc4ccccc34)n2CCCn2ccnc2)c1	15.8*	1.6	1.8	53.4*	6.3	53.9*
N#C/C(=C(/O)c1ccc2c(c1)OCO2)c1nc2cc(C(F)(F)F)ccc2s1	1.4	3.9	16.6	7.9	-3.3	.
O=C(c1ccccc1Br)N(Cc1ccccc1)c1ccccc1	4.4	-0.4	-2.1	-30.8	-9.1	.
COc1cc(/C=N/n2cnnc2)ccc1OCc1ccccc1	-3.5	1.1	1.2	46.2*	-4.4	42.3
COc1ccc(NC(=O)CCNS(=O)(=O)c2cccc3nsnc23)c(OC)c1	-1.2	1.4	2.5	16.0	-5.5	.
Cc1c(C(=O)N2CCN(Cc3ccc4c(c3)OCO4)CC2)sc2ncnc(N3CCN(c4ccccc4)CC3)c12	10.3	4.5	1.6	45.3*	4.1	48.1*
CCCCN1C(=N)N([C@@H](CCC)CN2CCC[C@H]2CN2C(N)=NC[C@@H]2Cc2ccccc2)C[C@H]1[C@H](C)CC	.	.	7.2	44.7*	-4.9	47.4*
Cn1c(=O)c2c(nc(N/N=C/c3ccncc3)n2Cc2ccccc2)n(C)c1=O	-1.0	-0.9	-6.7	7.0	-7.4	.
CCc1nc2ccc(C(=O)Nc3cccc(OCC(=O)N(C)C)c3)cn2c1N(CCC(C)C)CCN(C)C	.	.	-1.8	.	-0.3	.
COc1cc2[nH]c3c(N4CCN(c5ccc(Cl)cc5)CC4)ncnc3c2cc1OC	1.9	3.8	1.0	95.4*	-2.1	75.2*
CCOC(=O)c1ccc(S(=O)(=O)NCC(c2ccc(N(C)C)cc2)c2c[nH]c3ccccc23)cc1 (stereo not drawn)	1.0	2.4	-0.4	28.3	12.0	.
COC(=O)[C@@]1(Cc2ccccc2)[C@H]2C(=O)N(Cc3ccccc3)C(=O)[C@H]2[C@H]2CN=C(SC)N21	.	.	1.8	.	-1.1	.
O=C(CN1CCN(Cc2ccccc2F)CC1)Nc1ccccc1Cl	5.0	0.6	-5.5	14.0	-7.0	.
SMILES	PP1 counter	PP5 primary	Rpn11 block	PREPL inhibitor	NadD inh	PREPL inh cf
O=C1CCCC2=C1C1(CCCCC1)N=C(Nc1nc3ccccc3o1)N2	1.6	0.2	3.4	-29.6	2.1	.
Cc1cccc(N2CC(C(=O)Nc3nnc(SCc4cccnc4)s3)CC2=O)c1 (stereo not drawn)	3.6	-0.6	14.4	5.4	15.1	.
Cc1ccc(CNc2ccc3c(c2)ncn3C(C)(C)C)cc1	-0.2	0.7	0.2	49.3*	-4.8	46.0*
COc1ccc(N2CCN(CCCNS(=O)(=O)c3c(C)noc3/C=C/N(C)C)CC2)cc1	7.4	-0.5	.	71.4*	.	27.6
COc1ccc(Nc2c3ccccc3nc3ccccc23)cc1	8.0	3.6	-7.0	46.8*	-8.4	44.8*
CCC(C)(C)n1nnnc1C(C(C)C)N(CCN1CCOCC1)Cc1cc2cccc(C)c2[nH]c1=O (stereo not drawn)	-2.0	2.9	-16.8	15.0	-0.4	.

From PubChem
